# The sample as a whole holds a higher share of hits than the screen did.
# IDE exosite FP: exo-site inhibitors of human insulin-degrading enzyme | P14735 | purified IDE, FL-6b probe fluorescence polarization; active compounds read low | z-score at 20 µM | actives 6.3% (n = 17,000) | AID 1259349;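 active = z-score of -3 or lower, meaning strong loss of probe binding signal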;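 also: His-tagged human IDE residues 42-1019 made in E. coli with 30 nM FL-6b probe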
# Target sequence (P14735 42-1019 limits assumed): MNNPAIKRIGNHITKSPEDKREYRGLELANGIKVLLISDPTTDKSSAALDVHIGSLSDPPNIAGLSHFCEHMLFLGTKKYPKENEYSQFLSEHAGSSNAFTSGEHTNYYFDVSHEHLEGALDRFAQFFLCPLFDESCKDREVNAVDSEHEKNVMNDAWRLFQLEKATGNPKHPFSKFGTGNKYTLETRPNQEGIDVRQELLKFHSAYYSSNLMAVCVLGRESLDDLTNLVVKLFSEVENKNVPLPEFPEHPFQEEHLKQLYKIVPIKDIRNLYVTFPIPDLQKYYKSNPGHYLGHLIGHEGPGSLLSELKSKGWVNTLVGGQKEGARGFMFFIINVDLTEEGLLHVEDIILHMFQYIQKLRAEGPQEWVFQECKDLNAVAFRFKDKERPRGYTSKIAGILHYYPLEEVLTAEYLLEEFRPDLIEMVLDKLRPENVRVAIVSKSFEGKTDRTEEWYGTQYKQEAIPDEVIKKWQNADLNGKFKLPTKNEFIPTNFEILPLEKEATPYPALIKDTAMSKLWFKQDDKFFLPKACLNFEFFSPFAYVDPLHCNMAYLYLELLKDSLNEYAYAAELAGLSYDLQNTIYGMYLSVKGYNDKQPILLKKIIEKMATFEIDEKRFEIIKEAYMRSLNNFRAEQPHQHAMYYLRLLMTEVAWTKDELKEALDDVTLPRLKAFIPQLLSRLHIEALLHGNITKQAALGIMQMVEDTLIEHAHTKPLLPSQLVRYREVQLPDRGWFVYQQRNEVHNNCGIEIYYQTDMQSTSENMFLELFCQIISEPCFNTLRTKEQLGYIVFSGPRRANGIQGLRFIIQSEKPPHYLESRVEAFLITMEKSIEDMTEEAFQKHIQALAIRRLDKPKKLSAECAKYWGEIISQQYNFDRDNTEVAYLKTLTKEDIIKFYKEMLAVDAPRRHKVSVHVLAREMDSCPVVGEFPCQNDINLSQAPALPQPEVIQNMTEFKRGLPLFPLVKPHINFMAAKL
# An asterisk follows results filed as active; ! = not confirmed by another sample.
SMILES,IDE exosite FP
CCCN(C[C@@H]1N[C@@H](CO)[C@H]1c1ccc(-c2cccnc2)cc1)C(C)=O,1.1
CO[C@@H](C(=O)N(C)C[C@@H]1OCc2ccccc2-c2ccccc2C(=O)N([C@H](C)CO)C[C@@H]1C)c1ccccc1,1.6
Cc1ccc(-c2ccc([C@@H]3[C@@H](CO)N4C(=O)CN(C(=O)Nc5cccc(F)c5)C[C@H]34)cc2)cc1,3.8
COc1ccc2c3c([nH]c2c1)[C@@H](CO)N(Cc1ccccn1)CC31CCN(C(C)=O)CC1,-3.6*
COc1ccccc1-c1ccc([C@H]2[C@@H](C#N)N(C(=O)C3CC3)[C@@H]2CO)cc1,-3.2*
OC[C@@H]1Nc2ccc(C#Cc3ccc(F)cc3)cc2[C@H]2[C@@H]1CCN2Cc1ccc2c(c1)OCO2,0.71
COc1ccccc1C#Cc1ccc([C@H]2[C@@H](CO)N3CCCCN(C(=O)C4CCC4)C[C@H]23)cc1,-10*
C[C@@H]1CC(=O)N[C@@H](c2ccccc2)C/C=C\C[C@H](c2ccccc2)NC1=O,1.2
O=C(c1ccc2c(c1)OCO2)N1CC(=O)N2[C@H](CO)[C@@H](c3ccc(-c4ccccc4)cc3)[C@H]2C1,0.43
OC[C@@H]1[C@@H](c2ccccc2)C2(CN(CC3CC3)C2)N1Cc1ccc(F)cc1,0.32
COc1cccc(-c2ccc([C@H]3[C@H]4CN(S(=O)(=O)c5cccs5)CCCCN4[C@H]3CO)cc2)c1,0.23
COc1ccc(-c2ccc([C@H]3[C@H](CO)N[C@@H]3C#N)cc2)cc1,1.6
CNC(=O)C[C@H]1CC[C@H]2[C@@H](COc3ccc(NC(=O)Nc4ccc(C#N)cc4)cc3C(=O)N2C)O1,-2.1
O=C(c1ccccn1)N1CC(=O)N2[C@@H](CO)[C@@H](c3ccc(C#Cc4ccccc4)cc3)[C@@H]2C1,-20*
OC[C@@H]1[C@H](c2ccc(C#CC3(O)CCCC3)cc2)[C@H]2CN(Cc3cccnc3)CCCCN12,-0.7
O=C(Nc1ccccc1)N1CC(=O)N2[C@@H](CO)[C@H](c3ccc(C#Cc4cccnc4)cc3)[C@@H]2C1,0.25
O=C(NCc1ccccc1F)[C@H]1[C@H](CO)[C@H]2Cn3c(cccc3=O)[C@H]2N1CC1CCCC1,0.14
O=C(NC1CCCC1)N1CC(=O)N2[C@H](CO)[C@H](c3ccc(-c4cccnc4)cc3)[C@H]2C1,-3
O=C(CN1CCOCC1)N1CCCCN2[C@H](C1)[C@@H](c1ccc(-c3ccccc3F)cc1)[C@@H]2CO,-1.4
COc1ccc(-c2ccc([C@@H]3[C@@H](C#N)N(C(=O)C4CC4)[C@H]3CO)cc2)cc1,1.7
CC(C)CC#Cc1ccc([C@H]2[C@@H](CO)N3C(=O)CN(C(=O)NC4CCCCC4)C[C@@H]23)cc1,-0.6
O=C(Nc1ccc(C(F)(F)F)cc1)N[C@H]1C=C[C@H](CC(=O)N2CCCCC2)O[C@H]1CO,-1.7
CCCC#Cc1ccc([C@H]2[C@H](CO)N3C(=O)CN(C(=O)Nc4cccc(F)c4)C[C@@H]23)cc1,1.5
COCC#Cc1ccc([C@H]2[C@H]3CN(S(=O)(=O)c4ccccc4C)CCCCN3[C@H]2CO)cc1,5.4
O=C(Nc1ccccc1F)N1CCCCN2[C@H](C1)[C@H](c1ccc(-c3cccnc3)cc1)[C@@H]2CO,0.34
SMILES,IDE exosite FP
COCC#Cc1ccc([C@H]2[C@@H](CO)N3CCCCN(S(=O)(=O)c4ccccc4F)C[C@H]23)cc1,0.25
CO[C@H]1CN(C)C(=O)c2cc(NC(=O)CC(F)(F)F)ccc2OC[C@H](C)N(CC2CC2)C[C@@H]1C,1.6
O=S(=O)(c1cccc(F)c1)N1[C@@H]2CNC[C@H]1C2c1ccc(-c2ccccc2F)cc1 (stereo not given in full),-1.1
O=C(C1CCC1)N1CC(=O)N2[C@H](CO)[C@H](c3ccc(C#Cc4cccc(F)c4)cc3)[C@H]2C1,-10*
CCC(=O)N1CC(=O)N2[C@H](CO)[C@H](c3ccc(C#Cc4cccc(F)c4)cc3)[C@@H]2C1,-7*
COc1ccc2c3c(n(C)c2c1)[C@@H](CO)N(Cc1ccc(Cl)cc1)CC31CN(C(=O)NC(C)C)C1,0.21
C[C@@H]1CCCCO[C@@H](CN(C)C(=O)Nc2ccc3c(c2)OCO3)[C@H](C)CN([C@H](C)CO)C(=O)c2cc(NS(=O)(=O)c3ccc(F)cc3)ccc2O1,1.6
COc1cccc(-c2ccc([C@@H]3[C@H]4CN(C(=O)c5ccncc5)CC(=O)N4[C@H]3CO)cc2)c1,-11*
CCCC#Cc1ccc([C@H]2[C@H](CO)N3C(=O)CN(C(=O)NC4CCCC4)C[C@@H]23)cc1,-3
CO[C@H](CN(C)C(=O)C1CCOCC1)[C@H](C)CN([C@H](C)CO)S(=O)(=O)c1ccccc1,0.57
C[C@@H]1CCCCO[C@@H](CN(C)CC2CC2)[C@H](C)CN([C@H](C)CO)C(=O)c2cc(NC(=O)c3ccccc3)ccc2O1,-0.86
O=C(CC1CC1)N1CC(=O)N2[C@@H](CO)[C@@H](c3ccc(C#Cc4cccc(F)c4)cc3)[C@@H]2C1,-0.61
O=C(Nc1cccc(F)c1)N1CC(=O)N2[C@H](CO)[C@@H](c3ccc(-c4ccccc4)cc3)[C@@H]2C1,-2.7
O=C(CN1CCOCC1)N1CC(=O)N2[C@H](CO)[C@@H](c3ccc(-c4cccc(F)c4)cc3)[C@H]2C1,1.2
Cc1cccc(-c2ccc([C@H]3[C@@H](CO)N4C(=O)CN(C(=O)c5ccccc5)C[C@@H]34)cc2)c1,-2.5
O=C(c1cccnc1)N1CC(=O)N2[C@@H](CO)[C@@H](c3ccc(-c4ccc(F)cc4)cc3)[C@@H]2C1,0.84
O=C(NC1CCCCC1)N1CC(=O)N2[C@H](C1)[C@H](c1ccc(-c3ccccc3)cc1)[C@@H]2CO,-0.35
COc1cccc(C#Cc2ccc([C@H]3[C@H](CO)N4C(=O)CN(C(=O)c5ccncc5)C[C@@H]34)cc2)c1,-8.4*
COc1ccc(C[C@H]2CCn3nncc3COC[C@@H](CC(C)C)NC2=O)cc1,-0.5
OC[C@@H]1[C@@H](c2ccccc2)C2(CN(Cc3ccccn3)C2)N1CCC(F)(F)F,0.52
CCC(=O)N1[C@H](CO)[C@H](c2ccc(-c3cccc(F)c3)cc2)[C@@H]1CNC(C)=O,2.5
COc1ccc2c3c(n(C)c2c1)[C@@H](CO)N(Cc1cccnc1)CC31CCN(C(=O)NC(C)C)CC1,-5.9*
Cc1ccc(-c2ccc([C@@H]3[C@@H](CO)N4C(=O)CN(C(=O)Cc5ccccn5)C[C@H]34)cc2)cc1,-1.2
CC(=O)NC[C@@H]1[C@H](c2ccc(-c3ccccc3)cc2)[C@H](CO)N1C(=O)C1CCC1,0.59
Cc1ccccc1S(=O)(=O)N1[C@H](C#N)[C@@H](c2ccccc2-c2cccc(F)c2)[C@@H]1CO,-0.73
SMILES,IDE exosite FP
O=C(C1CCOCC1)N1CC(=O)N2[C@H](CO)[C@H](c3ccc(/C=C/c4ccccc4)cc3)[C@@H]2C1,-4.8*
O=C(c1cccnc1)N1CCCCN2[C@H](C1)[C@H](c1ccc(C#Cc3ccccn3)cc1)[C@@H]2CO,-5.5*
O=C(c1ccncc1)N1CC(=O)N2[C@H](CO)[C@@H](c3ccc(-c4ccccc4F)cc3)[C@H]2C1,0.35
CCCC#Cc1ccc([C@H]2[C@H](CO)N3C(=O)CN(C(=O)c4cccc(F)c4)C[C@@H]23)cc1,0.27
COCC(=O)N1CCCCN2[C@H](C1)[C@@H](c1ccc(-c3ccc(F)cc3)cc1)[C@@H]2CO,1.1
C/C=C/c1ccc([C@@H]2[C@H](CO)N[C@H]2CN(CC)C(=O)CN2CCOCC2)cc1,1.4
C(=C\c1ccc(C2[C@H]3CNC[C@@H]2N3Cc2ccccn2)cc1)/c1ccccc1 (stereo not given in full),-3.8*!
O=S(=O)(Cc1ccccc1)N1CCCCN2[C@H](CO)[C@@H](c3ccc(C#Cc4ccccc4)cc3)[C@H]2C1,5.1

# Screening data deposited in PubChem by Broad Institute.
